Out of some 5,500 compounds screened, about 2,000 (36%) were called active. Inconclusive results (about 18%) are left out. No stated cut-off is given here; in the data, active means normalized growth mostly below about 0.91 (no sharp cut-off); inconclusive means no clear call, values can overlap the other calls; inactive means mostly above about 0.92. The list shows a part of the results.
Assay: chemical genetic growth profiling, strain panel (AID 1159580);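 further: tested at 20 µM; growth read once vehicle control cultures reached saturation at 30 °C; 1 = growth at the plate median or of vehicle wells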
Conditions: growth OD

Measured: normalized growth

CC(=O)OCC1=C(C(=O)O)N2C(=O)[C@@H](NC(=O)CSc3ccncc3)[C@H]2SC1
inactive: S. cerevisiae deletion strains, locus YJR043C, strain POL32, stronger effect = lower value 0.959 | S. cerevisiae deletion strains, locus YJR066W, strain TOR1, stronger effect = lower value 0.987 | S. cerevisiae deletion strains, locus YKL009W, strain mrt4, stronger effect = lower value 1 | S. cerevisiae deletion strains, locus YKL068W, stronger effect = lower value 0.982 | S. cerevisiae deletion strains, locus YKL085W, strain MDH1 (second series), stronger effect = lower value 0.975 | S. cerevisiae deletion strains, locus YKL085W, strain MDH1, stronger effect = lower value 0.975 | S. cerevisiae deletion strains, locus YKL160W, strain elf1, stronger effect = lower value 1.03 | S. cerevisiae deletion strains, locus YKR001C, strain vps1, stronger effect = lower value 0.994 | S. cerevisiae deletion strains, locus YKR026C, strain gcn3, stronger effect = lower value 1.03 | S. cerevisiae deletion strains, locus YKR091W, strain srl3, stronger effect = lower value 1.02 | S. cerevisiae deletion strains, locus YLL001W, strain dnm1, stronger effect = lower value 1.02 | S. cerevisiae deletion strains, locus YLL026W, stronger effect = lower value 1.01 | S. cerevisiae deletion strains, locus YLL041C, strain sdh2, stronger effect = lower value 1.02 | S. cerevisiae deletion strains, locus YLR027C, strain aat2, stronger effect = lower value 1.02 | S. cerevisiae deletion strains, locus YLR039C, strain RIC1, stronger effect = lower value 0.981 | S. cerevisiae deletion strains, locus YLR058C, strain SHM2, stronger effect = lower value 0.985 | S. cerevisiae deletion strains, locus YLR102C, strain apc9, stronger effect = lower value 0.988 | S. cerevisiae deletion strains, locus YLR113W, strain HOG1, stronger effect = lower value 0.974 | S. cerevisiae deletion strains, locus YLR221C, strain rsa3, stronger effect = lower value 1.03 | S. cerevisiae deletion strains, locus YLR258W, strain gsy2, stronger effect = lower value 1.01 | S. cerevisiae deletion strains, locus YLR262C, strain YPT6 (second series), stronger effect = lower value 1.07 | S. cerevisiae deletion strains, locus YLR262C, strain YPT6, stronger effect = lower value 0.926 | S. cerevisiae deletion strains, locus YLR268W, strain sec22, stronger effect = lower value 0.957 | S. cerevisiae deletion strains, locus YLR320W, strain mms22, stronger effect = lower value 1 | S. cerevisiae deletion strains, locus YLR330W, strain CHS5, stronger effect = lower value 0.98 | S. cerevisiae deletion strains, locus YLR342W, strain FKS1 (second series), stronger effect = lower value 0.986 | S. cerevisiae deletion strains, locus YLR342W, strain FKS1, stronger effect = lower value 1.03 | S. cerevisiae deletion strains, locus YLR357W, strain rsc2, stronger effect = lower value 1.05 | S. cerevisiae deletion strains, locus YLR370C, strain arc18, stronger effect = lower value 1.01 | S. cerevisiae deletion strains, locus YLR371W, strain rom2, stronger effect = lower value 0.994 | S. cerevisiae deletion strains, locus YLR384C, strain iki3, stronger effect = lower value 1.04 | S. cerevisiae deletion strains, locus YLR418C, strain cdc73, stronger effect = lower value 1.05 | S. cerevisiae deletion strains, locus YML016C, strain PPZ1, stronger effect = lower value 0.987 | S. cerevisiae deletion strains, locus YML032C, strain rad52, stronger effect = lower value 0.992 | S. cerevisiae deletion strains, locus YML120C, strain ndi1, stronger effect = lower value 1.03 | S. cerevisiae deletion strains, locus YML124C, strain tub3, stronger effect = lower value 0.994 | S. cerevisiae deletion strains, locus YMR058W, strain fet3, stronger effect = lower value 1.01 | S. cerevisiae deletion strains, locus YMR078C, strain ctf18, stronger effect = lower value 0.987 | S. cerevisiae deletion strains, locus YMR125W, strain sto1, stronger effect = lower value 1.02 | S. cerevisiae deletion strains, locus YMR129W, stronger effect = lower value 1.02 | S. cerevisiae deletion strains, locus YMR205C, strain PFK2, stronger effect = lower value 1.02 | S. cerevisiae deletion strains, locus YMR223W, strain ubp8, stronger effect = lower value 1.01 | S. cerevisiae deletion strains, locus YMR231W, strain pep5, stronger effect = lower value 1.01 | S. cerevisiae deletion strains, locus YMR263W, strain SAP30, stronger effect = lower value 1 | S. cerevisiae deletion strains, locus YMR307W, strain GAS1, stronger effect = lower value 0.972 | S. cerevisiae deletion strains, locus YNL067W, strain RPL9B, stronger effect = lower value 1.01 | S. cerevisiae deletion strains, locus YNL071W, strain lat1, stronger effect = lower value 1.01 | S. cerevisiae deletion strains, locus YNL183C, strain NPR1, stronger effect = lower value 0.924 | S. cerevisiae deletion strains, locus YNL209W, strain ssb2, stronger effect = lower value 1.02 | S. cerevisiae deletion strains, locus YNL233W, strain BNI4, stronger effect = lower value 1.02 | S. cerevisiae deletion strains, locus YNL248C, strain rpa49, stronger effect = lower value 1.02 | S. cerevisiae deletion strains, locus YNL250W, strain rad50, stronger effect = lower value 0.99 | S. cerevisiae deletion strains, locus YNL271C, strain bni1, stronger effect = lower value 1 | S. cerevisiae deletion strains, locus YNL298W, strain CLA4, stronger effect = lower value 0.992 | S. cerevisiae deletion strains, locus YNL307C, strain MCK1, stronger effect = lower value 0.993 | S. cerevisiae deletion strains, locus YNL322C, strain KRE1 (second series), stronger effect = lower value 1.03 | S. cerevisiae deletion strains, locus YNL322C, strain KRE1, stronger effect = lower value 0.997 | S. cerevisiae deletion strains, locus YNR049C, strain mso1, stronger effect = lower value 1.02 | S. cerevisiae deletion strains, locus YNR052C, strain pop2, stronger effect = lower value 0.991 | S. cerevisiae deletion strains, locus YOL012C, strain htz1 0.881 | S. cerevisiae deletion strains, locus YOL147C, strain pex11, stronger effect = lower value 1 | S. cerevisiae deletion strains, locus YOR001W, strain rrp6, stronger effect = lower value 1.04 | S. cerevisiae deletion strains, locus YOR061W, strain CKA2, stronger effect = lower value 0.969 | S. cerevisiae deletion strains, locus YOR069W, strain VPS5, stronger effect = lower value 0.985 | S. cerevisiae deletion strains, locus YOR070C, strain gyp1, stronger effect = lower value 1.01 | S. cerevisiae deletion strains, locus YOR080W, strain dia2, stronger effect = lower value 1.05 | S. cerevisiae deletion strains, locus YOR083W, strain WHI5, stronger effect = lower value 1.05 | S. cerevisiae deletion strains, locus YOR106W, strain vam3, stronger effect = lower value 1.05 | S. cerevisiae deletion strains, locus YOR136W, strain idh2, stronger effect = lower value 0.983 | S. cerevisiae deletion strains, locus YOR144C, strain elg1, stronger effect = lower value 0.985 | S. cerevisiae deletion strains, locus YOR184W, strain ser1, stronger effect = lower value 0.995 | S. cerevisiae deletion strains, locus YOR231W, strain MKK1, stronger effect = lower value 0.985 | S. cerevisiae deletion strains, locus YOR265W, strain rbl2, stronger effect = lower value 1.02 | S. cerevisiae deletion strains, locus YOR270C, strain vph1, stronger effect = lower value 1.07 | S. cerevisiae deletion strains, locus YOR290C, strain snf2, stronger effect = lower value 0.998 | S. cerevisiae deletion strains, locus YOR316C, strain cot1, stronger effect = lower value 0.981 | S. cerevisiae deletion strains, locus YPL051W, strain arl3, stronger effect = lower value 1.04 | S. cerevisiae deletion strains, locus YPL078C, strain atp4, stronger effect = lower value 1.05 | S. cerevisiae deletion strains, locus YPL106C, strain sse1, stronger effect = lower value 1.02 | S. cerevisiae deletion strains, locus YPL240C, strain hsp82, stronger effect = lower value 1.02 | S. cerevisiae deletion strains, locus YPL241C, strain CIN2, stronger effect = lower value 0.988 | S. cerevisiae deletion strains, locus YPL256C, strain CLN2, stronger effect = lower value 1.01 | S. cerevisiae deletion strains, locus YPR119W, strain clb2, stronger effect = lower value 0.982 | S. cerevisiae deletion strains, locus YPR141C, strain kar3, stronger effect = lower value 0.991 | S. cerevisiae deletion strains, locus YPR163C, strain tif3, stronger effect = lower value 0.991 | S. cerevisiae deletion strains, locus YPR167C, strain met16, stronger effect = lower value 1 | S. cerevisiae deletion strains, strain wtn01, stronger effect = lower value 0.995 | S. cerevisiae strains, strain wild type, stronger effect = lower value 0.982
